Source: PubChem
MARV entry inh: qHTS for inhibitors of binding or entry into cells for Marburg Virus; AID 540276, 2011; Potency, µM (series often up to 37.8 µM), inactives show at the top dose activity change, negative = inhibition, actives largely listed as inhibitors; 300,000 tested, 1.8% active; Marburg virus pseudotyped entry inhibition, cell reporter; calls by dose curve; tested in HEK293 cells; note: potency is the fitted concentration of half-maximal effect
LASV entry inh: qHTS for Inhibitors of binding or entry into cells for Lassa Virus | Lassa virus pseudotype entry inhibition, cell reporter | Potency, µM (doses to about 37.9 µM), for the others: at the top dose activity change, negative = inhibition, most hits filed as inhibitors | 300,000 tested, 1.2% active | AID 540256, 2011; calls by dose curve; tested in HEK293 cells; note: potency is the fitted concentration of half-maximal effect; nearly all actives have a fitted effect of over 50% in size
HCMV antiviral: qHTS Assay for inhibitors of the human cytomegalovirus (HCMV); activity change, negative = inhibition, % at 57.5 µM; 410,000 tested, 4.5% active; HFF cells, HCMV-luciferase reporter, 72 h; active compounds read low; in the data active = activity change below about -60%; inconclusive = no clear call, values can overlap the other calls; inactive = above about -39%
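Compounds were evaluated in HFFs infected with an HCMV luciferase reporter virus (MOI 1 PFU/cell). Luciferase in lysates collected 72 h post infection served as the replication measure.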
FMDV inh: High Throughput Screening for Foot and Mouth Disease Virus Antivirals | FMDV antiviral cell-based qHTS | Potency, µM (top dose mostly 57.9 µM), without a hit: at the highest dose activity change, negative = inhibition, usual class: inhibitors | 410,000 tested, 1.2% active; calls by dose curve; tested in HEK293T cells; note: read-out not given here; potency is the fitted concentration of half-maximal effect; nearly all actives have a fitted effect of over 45% in size
* hit, by the source's call; ? = inconclusive; . = not tested or not shown; [ ] = remark or other dose. Shown are actives, neighbours in structure and some others; about 6.2% of the full set was active somewhere. % is set by controls: 0 for no effect and ±100 for the full control effect.

SMILES	MARV entry inh	LASV entry inh	HCMV antiviral	FMDV inh
Cc1[nH]n(-c2ccccc2)c(=O)c1C(=O)c1cccc(F)c1	10µM*	?	-36	-13%
CCCCN(CCCNC(=O)c1cc(Nc2ccc(OC)c(OC)c2)nc2ccccc12)Cc1ccccc1	?	?	-18	-10%
CC(=O)c1ccc(N(C(=O)c2ccco2)C(C(=O)NC2CCCC2)c2cccs2)cc1 (stereo unspecified)	-6%[46.1 µM]	.	?	32%
CC(C)(C)C(=O)NNc1nc(-c2ccccc2)c2cc(Br)ccc2n1	?	-18%	-35	-25%
Cc1cc(N2CCN(C)CC2)nc2ccc(NC(=O)Nc3ccccc3Br)cc12	.	?	-95*	19%
CC(=O)N(C(C)=O)c1ncc2c([nH]c3ccccc32)c1C#N	?	-14%	-77*	-2%
Cc1ccccc1N1C(=O)NC(=O)/C(=C/c2ccc(N3CCOCC3)o2)C1=O	?	0%	26	-6%
CC(C)(C)OC(=O)N(CCc1ccccc1)Cc1ccccc1OCc1ccc(NC(=O)C2CCCC2)cc1	.	.	-15	-1%
Nc1ccccc1SCc1c(Cl)cccc1Cl	10%[46.1 µM]	28%	52	-19%
COc1ccc(/C(O)=C2\C(=O)C(=O)N(CCCN(C)C)[C@H]2c2ccccc2)cc1OC	7%	.	.	.
O=S(=O)(c1cccc(F)c1)N1CCN(c2ncnc3scc(-c4ccc(F)cc4)c23)CC1	?	?	-28	?
COc1cccc(CNC(=S)NC2CC2)c1	18%[46.1 µM]	16%	-6	-4%
O=C(c1ccc(Cl)cc1)N(Cc1ccco1)Cc1ccco1	0%[46.1 µM]	11%[46.1 µM]	-14	12%
CC(C)(C)c1cc(Cl)ccc1OCCOCCN1CCCC1	8.9µM*	?	-10	0%
CCn1ncc(CN2CCCC(C(=O)Nc3cccc(-c4cc5ccccc5[nH]4)c3)C2)c1C (stereo unspecified)	?	13µM*	?	?
COc1ccc(CC(=O)NCc2cccc(CNC(=O)Cc3ccc(OC)c(OC)c3)c2)cc1OC	.	.	17	-24%
Oc1ccccc1-c1nc(NC2CCCC2)c2ccccc2n1	.	.	28	-29%
Cc1cc(NC(c2cccnc2)c2ccc3cccnc3c2O)no1 (stereo unspecified)	?	?	-104*	?
O=C(CSc1nc2ccc(Cl)cc2[nH]1)NC1CCCc2ccccc21 (stereo unspecified)	?	-25%[46.1 µM]	-74*	28µM*
CN1CCN(c2ccc(S(=O)(=O)N3CCOCC3)cc2NC(=O)Cc2ccccc2F)CC1	.	.	-12	2%
COc1cc(OC)cc(C(=O)NC(C(=O)N2CCc3ccccc3C2)C(C)C)c1 (stereo unspecified)	11µM*	?	-1	14%
Cc1ccc(-c2nnn(CC(=O)N(CC(=O)NC3CCCC3)c3cccc(F)c3)n2)o1	-7%[46.1 µM]	-5%[46.1 µM]	-85*	11%
CCOC(=O)N1CCN(S(=O)(=O)c2ccc(C(=O)NNc3nc4cc(C)cc(C)c4s3)cc2)CC1	21µM*	?	.	?
Cc1nnc(N/N=C/c2cc(C)n(-c3ccc(F)cc3)c2C)n1N	15µM*	7.1µM*	35	12%
O=[N+]([O-])c1ccc(N=Nc2c(Cl)cc(O)cc2Cl)cc1	.	.	-100*	?
SMILES	MARV entry inh	LASV entry inh	HCMV antiviral	FMDV inh
Cc1cccc(OCC(=O)Nc2ccc(N3CCN(C(=O)c4ccco4)CC3)cc2)c1C	?	-11%[46.1 µM]	-10	-17%
Oc1c(C(Nc2cccc(C(F)(F)F)c2)c2cccnc2)ccc2cccnc12 (stereo unspecified)	?	?	-33	-15%
COc1ccc(OC)c(S(=O)(=O)n2ccnc2C)c1	3%	?	6	29%
COc1ccc(CCNC(=O)c2ccc(Cl)c(S(=O)(=O)N3CCCCCC3)c2)cc1	.	.	-86*	14µM*
Oc1ccc(Br)cc1CNc1cccc2cccnc12	?	?	-62*	-4%
O=C(O)c1ccc(/C=N/Nc2ccc(F)cc2F)cc1	14µM*	2.8µM*	214	-74%
CC(/C=C/c1ccco1)=N\NC(=O)CNc1cccc(C)c1	.	.	-61*	-16%
Cc1ccc(-c2nnn(CC(=O)N(CC(=O)NC3CCCCC3)c3ccc(F)c(Cl)c3)n2)o1	?	13µM*	-12	13%
CCOC(=O)C1CCN(C(=O)CS(=O)Cc2nc(-c3ccc(C)cc3)oc2C)CC1 (stereo unspecified)	.	.	-15	-11%
COc1ccc(Cn2cnc3cnc(Nc4ccc(NC(C)=O)cc4)cc32)cc1OC	.	.	-72*	.
